Screens from PubChem.
CYP2C19 activ – cytochrome P450 2C19 (human) activation; AID 1025; P33261; activation factor at 5 µM; 96,000 tested, under 10 active; recombinant CYP2C19, luciferin-H EGE luminescence; stronger effect = higher value; 0 = fully inhibited enzyme, 1 = untreated enzyme;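 active = activation factor of at least 2 at 5 µM in the primary screen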
Target sequence (P33261 whole entry, looked up): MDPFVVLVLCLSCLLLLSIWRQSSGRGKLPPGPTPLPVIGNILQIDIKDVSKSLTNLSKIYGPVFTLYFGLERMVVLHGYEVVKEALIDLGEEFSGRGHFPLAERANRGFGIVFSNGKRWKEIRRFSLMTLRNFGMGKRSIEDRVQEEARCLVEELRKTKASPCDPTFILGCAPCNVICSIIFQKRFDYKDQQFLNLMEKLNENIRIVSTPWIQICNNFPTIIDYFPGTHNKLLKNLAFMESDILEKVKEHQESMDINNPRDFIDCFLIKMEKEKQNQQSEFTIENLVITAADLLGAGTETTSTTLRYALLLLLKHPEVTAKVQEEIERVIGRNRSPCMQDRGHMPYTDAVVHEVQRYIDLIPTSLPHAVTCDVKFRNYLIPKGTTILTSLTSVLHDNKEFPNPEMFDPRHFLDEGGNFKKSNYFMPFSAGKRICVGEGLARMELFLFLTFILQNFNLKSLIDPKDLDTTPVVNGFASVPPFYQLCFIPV
CYP2C9 inh – human CYP2C9 inhibition; CYP2C9 Supersomes, luciferin-H conversion, luminescence; actives 20% (n = 96,000); P11712; inhibition, % at 5 µM; AID 777;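 active = blocking of liver enzyme CYP2C9 beyond about 50% at 5 µM, limit read from the data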
CYP2C9 act – CYP2C9 (human) activation. P11712. recombinant CYP2C9, luciferin-H conversion, luminescence; stronger effect = higher value; factor 1 = untreated enzyme, 0 = blocked. activation factor at 5 µM. actives 1.4% (n = 96,000). AID 1024;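 active = activation factor of 2 or more for CYP2C9 at a 5 µM dose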
CYP2C19 inhib – inhibitors of human CYP2C19 | P33261 | CYP2C19 Supersomes, luciferin-H EGE luminescence, 30 min | inhibition, % at 5 µM | actives 21% (n = 96,000) | AID 778;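 active = CYP2C19 inhibition above a set limit at 5 µM in the primary screen, cut at about 50% in these data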
Each line names hits and unclear results; the compound was inactive in the other large screens. Compounds with a hit are over-represented: about 31% of the library has one in this group of screens.

Cc1cc(C)nc(N(C#N)CC(=O)N(c2ccccc2)C(C)C)n1	none
COc1cc(OC)c(C#N)c(S(=O)Cc2ccccc2)c1 (stereo not given)	CYP2C9 act 2.3, CYP2C19 inhib 99
O=C(CN1C(=O)c2ccccc2C1=O)Nc1ccccc1C(=O)NC1CCCCC1	CYP2C9 inh 65
Cc1nn(Cc2ccccc2)c2sc(C(=O)N3CCN(Cc4ccc5c(c4)OCO5)CC3)cc12	CYP2C9 inh 67
CCSCCNC(=O)c1cc(-n2cnnc2)ccc1Cl	none
COc1cc(S(=O)(=O)N2CCN(C(=O)c3ccccc3F)CC2)c(OC)cc1NC(C)=O	none
COc1ccc(Cl)cc1C(=O)OCC(=O)NC(=O)c1cccn1C	CYP2C9 act 3.3
Cc1nc2ccc(NC(=O)Cc3cccs3)cc2s1	CYP2C9 inh 65, CYP2C19 inhib 59
Cc1ccc2nc(N3C(=O)C(O)=C(C(=O)c4ccco4)C3c3cccs3)sc2c1 (stereo not given)	CYP2C9 inh 96
CC(=O)Nc1ccc(S(=O)(=O)NCCSCc2ccc(Cl)cc2Cl)cc1	CYP2C9 inh 81, CYP2C19 inhib 57
O=C(NCC(c1cccs1)N1CCOCC1)c1ccc(Br)o1 (stereo not given)	none
CC(=O)Nc1ccc(S(=O)(=O)NCCc2ccc(F)cc2)cc1	CYP2C19 inhib 58
COc1cccc(NC(=O)CCN2CCN(c3ccccc3F)CC2)c1	none
C=CCSc1nnc(NC(=O)CSc2nc3ccccc3o2)s1	CYP2C9 inh 82.3, CYP2C19 inhib 58.8
Cc1cc(C)nc(Sc2ncnc3c2oc2ccccc23)n1	CYP2C19 inhib 58.2
O=C(CCc1ccc(S(=O)(=O)NCCc2ccccc2)cc1)NCc1ccc2c(c1)OCO2	CYP2C9 inh 82.7, CYP2C19 inhib 82.3
CC1(C)CC(=O)C2=C(C1)N(Cc1ccco1)C(=O)C2(NC(=O)C1CCCCC1)C(F)(F)F (stereo not given)	CYP2C9 inh 51
CN(C)c1nc(N)nc(N(c2ccccc2)c2ccccc2)n1	none
Cc1noc(C)c1CSc1ccccc1C(=O)Nc1nccs1	CYP2C19 inhib 76
COc1ccc(C2C(C#N)=C(N)Oc3cc(C)[nH]c(=O)c32)c(OC)c1OC (stereo not given)	none
CCN(CC)CCCN(Cc1cc2cc(OC)c(OC)cc2[nH]c1=O)C(=O)Nc1ccccc1	none
CC(C)Cn1c(=O)c(C(=O)NCc2ccccn2)c(O)c2ccccc21	none
Cc1ccc(Nc2nc3c([nH]2)c(=O)n(C)c(=O)n3C)cc1	CYP2C9 inh 59.5
NC(=O)c1c(NC(=O)CSc2nc3c(c(C(F)(F)F)n2)CCc2ccccc2-3)sc2c1CCCC2	none
Cc1ccc2c(CSc3nc4ccccc4c(=O)n3CCCO)cc(=O)oc2c1C	CYP2C9 inh 96, CYP2C19 inhib 68
COc1ccc(-n2c(=O)c3ccccc3n(CC(=O)NC3CCCC3)c2=O)c(OC)c1	none
O=c1c2ccccc2nc(-c2ccco2)n1Cc1ccccc1	none
O=C(Cn1cnc2c(nnn2-c2ccccc2)c1=O)NCCc1ccccc1	none
Cc1cc(N/C=C/C(=O)c2cccc3ccccc23)no1	CYP2C19 inhib 57
O=C(CSc1ncnc2c1oc1ccccc12)NCc1ccc(F)cc1	CYP2C9 inh 72.4, CYP2C19 inhib 65.4
CCOC(=O)c1c(C)[nH]c(C(=O)CSc2nnnn2-c2ccccc2)c1C	none
S=c1[nH]nc(-c2ccc(Br)cc2)n1Cc1ccco1	none
O=C(Nc1c(C(=O)NCc2ccco2)cnn1-c1ccccc1)c1cccc(F)c1	CYP2C9 inh 87.4, CYP2C19 inhib 67.1
CCOC(=O)C1CCN(C(=O)/C=C/c2ccc(OC)cc2)CC1	CYP2C19 inhib 87
CN(Cc1ccccc1)C(=O)CCNS(=O)(=O)c1ccc2c(c1)oc(=O)n2C	none
Cc1cccc(NC(=O)CN2C(=O)NC(Cc3ccccc3)C2=O)c1 (stereo not given)	CYP2C9 inh 60
CN(C(=O)c1ccncc1)c1nnc(-c2ccccn2)s1	CYP2C9 inh 99, CYP2C19 inhib 81
CN(C)c1cc2c(c(N(C)C)c1)C(=O)c1ccccc1C2=O	none
Cc1cc(S(=O)(=O)N2CCCC2C(=O)N2CCOCC2)c(C)cc1Cl (stereo not given)	CYP2C9 act 3, CYP2C19 inhib 63
COc1ccc(S(=O)(=O)N(C)CC(=O)NCc2cccnc2)cc1C	CYP2C19 inhib 80
Cc1ccc(S(=O)(=O)N2C(=O)CCC2C(=O)NCc2ccco2)cc1 (stereo not given)	none
Cc1ccc(NCCC(=O)c2cccc([N+](=O)[O-])c2)cc1	CYP2C19 inhib 94
CC(C)Oc1ccc(C(CC(=O)NCc2ccco2)c2ccccc2)cc1 (stereo not given)	CYP2C9 inh 68, CYP2C19 inhib 61
